Tgondii IFNg = inhibitors of Toxoplasma gondii growth with IFN-gamma. Toxoplasma gondii growth in IFN-gamma-treated host cells; hits give low values. activity change, negative = inhibition, % (no concentration beside the values). 3.8% of 69,000 active. AID 1259416; in the data active = activity change below about -70%, passing the limit was not always enough;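 note: host cells are HeLa cells infected with Toxoplasma gondii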
* hit, by the source's call; i = inactive. The sample as a whole holds a higher share of hits than the screen did.

SMILES	Tgondii IFNg
Cc1ccc(C(=O)N2CCC3(C2)CN(c2ccccc2)C(=O)CN3C)cn1 (stereo unspecified)	-2
Cc1ccc(CNC(=O)c2nc(Nc3ccc(F)cc3)c3ccccc3n2)cc1	-32
COc1cc2nc(N3CCCN(C)CC3)nc(NC3CCN(Cc4ccccc4)CC3)c2cc1OC	-88*
CCS(=O)(=O)NCC[C@@H]1CC[C@@H](NC(=O)Nc2cc(Cl)cc(Cl)c2)[C@H](CO)O1	-63
Cc1cc(C(=O)Nc2ccc3c(c2)C(=O)N(C)[C@H]2CC[C@H](CC(=O)NCc4ccc(-c5ccccc5)cc4)O[C@H]2CO3)no1	-62
CN(C)C(=O)N1CCO[C@@H]2[C@H]1CC[C@H]2OCCN1CCCC1	-3
Cc1nc(-c2cc(C(=O)NCC(C)(C)CO)c3ccccn23)cn1-c1ccccn1	30
Cc1nc(Cn2cnc3c2c(=O)n(C)c(=O)n3C)no1	-11
COc1ccc2c3c(n(C)c2c1)[C@@H](CO)N(C(C)=O)CC31CN(S(=O)(=O)c2ccccc2)C1	106
O=C(O)CCn1c(=O)sc2ccccc21	7
Cn1c(=O)c2c(nc(CN3CCc4ccccc4C3)n2Cc2ccccc2F)n(C)c1=O	-79*
COC(=O)c1sccc1NC(=O)c1nc(-c2ccc(C)cc2)n2c1CCCCC2	-97*
CCC(NS(=O)(=O)c1cnn(C(F)F)c1C)c1ccc(OC)cc1 (stereo unspecified)	-26
Cc1ccc(-c2nc3c(s2)CN(S(=O)(=O)c2ccccc2Cl)CC3)cc1	-56
COC[C@@H]1CN(CC2CC2)C[C@@]12CCN(C(=O)Cc1ccc(C)cc1)C2	3
COc1ccc(S(=O)(=O)NCCc2csc(-c3ccc(Cl)cc3)n2)cc1C	-53
CCOC(=O)c1c(NC2=NC3(CCCCC3)Cc3ccccc32)sc2c1CCCC2	31
CC(C)N(C)C(=O)C1=NOC2(CCN(C(=O)c3ccccn3)C2)C1 (stereo unspecified)	0
CCOC(=O)Cn1nc2nnc(-c3ccc(F)cc3)c(-c3ccc(F)cc3)n2c1=O	-36
Cc1cccc2cc(CO)c(N3CCC(CO)(Cc4ccccc4)CC3)nc12	-77*
COc1ccc2[nH]c3c(c2c1)CCNC31C(=O)N(C)c2ccccc21 (stereo unspecified)	311
O=S(=O)(Cc1c(Cl)cccc1Cl)c1ccc(C(F)(F)F)cn1	8
COc1cc(CN(C)C(C)c2ccccn2)cc2c1OCO2 (stereo unspecified)	-20
COc1ccc(-c2ccnc(SCC(=O)Nc3ccccc3)n2)cc1	-23
Cc1ccc(Cn2c(-c3ccc(F)cc3)c(-c3ccc(F)cc3)nnc2=O)cc1	-83*
SMILES	Tgondii IFNg
C[C@@H]1CN([C@@H](C)CO)C(=O)c2cc(NC(=O)Nc3ccc(C(F)(F)F)cc3)ccc2O[C@@H](C)CCCCO[C@@H]1CN(C)S(=O)(=O)c1ccc(Cl)cc1	213
O=S(=O)(O)c1cc(I)c(O)c2ncccc12	10
Cn1cnc2cc(C(=O)N3CCN(S(=O)(=O)N4CCCC4)CC3)ccc21	14
O=C(c1cscn1)N1CCOC2(CCN(c3ncccn3)CC2)C1	-1
CN(c1ncccc1CNc1nc(Nc2ccc3c(c2)CC(=O)N3)ncc1C(F)(F)F)S(C)(=O)=O	-80*
CCn1c(=O)c(-c2nc(-c3ccc(F)c(F)c3)no2)c(O)c2ccccc21	-2
COc1ccc2[nH]c3c(c2c1)CCNC31C(=O)N(CCC(C)C)c2ccccc21 (stereo unspecified)	68
Cc1ccc(-c2coc(-c3ccc(NC(=O)NCc4ccccc4)cc3)n2)c(C)c1	17
O=C(NCc1ccccc1)NC1(C(=O)N2CCCCCC2)CCCCC1	-4
COCC(C)NC(=O)C1CCN(c2cc(C)c3ccc(Cl)cc3n2)CC1 (stereo unspecified)	2
COc1c/c(=C2\C=c3ccccc3=N2)[nH]/c1=C\c1[nH]c(C)cc1C	-85*
Cc1nc(C)c(C(=O)N2CCC(c3ccc(Nc4ncccn4)cn3)CC2)o1	-15
O=C(/C=C/c1c(C(=O)O)[nH]c2cc(Cl)cc(Cl)c12)Nc1ccccc1	-51
Cc1oc(-c2ccc(OC(C)C)cc2)nc1CSc1nc2ncccc2o1	-96*
CC(C)CCN1Cc2c(C(=O)Nc3cccc(F)c3)ncn2-c2ccccc2S1(=O)=O	-83*
NC(=O)CN1CCC=C(C2CCCCN2C(=O)Cc2ccccc2)C1 (stereo unspecified)	5
COc1cccc(-c2cccc(CN(C)Cc3cc(C)[nH]n3)c2)c1	-82*
COc1ccc(S(=O)(=O)N(C)C[C@@H]2OCCCC[C@H](C)Oc3ccc(NC(=O)Cc4ccccc4)cc3C(=O)N([C@@H](C)CO)C[C@H]2C)cc1	-125*
Cc1noc(C)c1NC(=O)Nc1ccc2c(c1)C(=O)N([C@@H](C)CO)C[C@@H](C)[C@H](CN(C)S(=O)(=O)c1cccs1)OCCCC[C@@H](C)O2	i
